What all share (experiment): PBM binding z-score (relative to random genomic background probes); higher = stronger binding; sequences stand for … in GC…GCGATTGACAGCGTAGAATGAAGG
Assay [1] relates to PPARg:RXRa DBDmut IVT, anti-RXR (DBD mutation: RXRa K156A/R161A, NR concentration 270 nM, RXRa partner concentration 90 nM). The procedure, abridged:
(§1)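 Random background probes are the reference for binding z-scores. These scores derive from regression-normalized fluorescence on custom Agilent 4×180K protein-binding microarrays incubated 1 h with ligand-free nuclear receptor dimers. Binding was detected with antibodies against each partner (one per run).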

In assay [2] the test system is PPARg:RXRa IVT, anti-PPARg (NR concentration 270 nM, RXRa partner concentration 90 nM). The essentials: as §1
Assay [3] deals with PPARg DBDmut:RXRa IVT, anti-PPARg (DBD mutation: PPARg1 K132A/R137A, NR concentration 270 nM, RXRa partner concentration 90 nM). The essentials:
as §1

In assay [4] the test system is PPARg DBDmut IVT, anti-PPARg (DBD mutation: PPARg1 K132A/R137A, NR concentration 270 nM). The procedure, abridged: as §1
Assay [5] has as its system PPARg homodimer (NR concentration 180 nM). The procedure, abridged: as §1
Assay [6] relates to PXR:RXRa (NR concentration 270 nM, RXRa partner concentration 90 nM). The essentials: as §1
The test system of assay [7] is PXR homodimer (NR concentration 270 nM). The essentials: as §1
For assay [8], the system named is RARa:RXR (NR concentration 270 nM, RXRa partner concentration 90 nM). The procedure, abridged:
as §1

For assay [9], the system named is RARa homodimer (NR concentration 270 nM). The essentials:
as §1

Assay [10] relates to RARb:RXRa (NR concentration 270 nM, RXRa partner concentration 90 nM). The procedure, abridged:
as §1

For assay [11], the system named is RARb homodimer (NR concentration 270 nM). The procedure, abridged:
as §1

The test system of assay [12] is RARg:RXRa (NR concentration 270 nM, RXRa partner concentration 90 nM). The procedure, abridged: as §1
The subject of assay [13] is RARg homodimer (NR concentration 270 nM). The procedure, abridged: as §1
Assay [14] relates to RXRa DBDmut IVT, anti-RXR (DBD mutation: RXRa K156A/R161A, NR concentration 90 nM). The procedure, abridged:
as §1

In assay [15] the test system is RXRa homodimer (NR concentration 180 nM). The procedure, abridged:
as §1

Assay [16] has as its system THRa:RXRa (NR concentration 90 nM, RXRa partner concentration 90 nM). The procedure, abridged: as §1
Assay [17] deals with THRa homodimer (NR concentration 90 nM). The procedure, abridged:
as §1

Assay [18] has as its system VDR homodimer (NR concentration 270 nM). The essentials:
as §1

As to TCTGCTAGGTCCACGATGGTCAGCTAATCTGCTA, the PBM binding z-score is 0.568 in assay [1]; -0.114 in assay [2]; -0.95 in assay [3]; -0.628 in assay [4]; -0.907 in assay [5]; -0.483 in assay [6]. Also, the PBM binding z-score is -1.23 in assay [7]; -0.477 in assay [8]; -1.27 in [9]; 0.204 in assay [10]; -0.207 in assay [11]; -0.213 in assay [12]. The PBM binding z-score in assay [13] was -0.0544; in assay [14], 0.651; in assay [15] it was -0.333; in assay [16] it was -0.32; in [17], -0.873; in assay [18], -0.326.

On to GCATATAGGTAATACAAGGTGAACGTCCGATTGT, for which the PBM binding z-score in assay [1] was 4.57; in assay [2], 3.63; in assay [3] it was 0.578; in assay [4], 0.846; in [5] it was 0.673; in assay [6] it was 0.252. In addition, the PBM binding z-score came to 0.124 in [7]; 1.37 in assay [8]; 0.675 in assay [9]; 0.51 in assay [10]; 0.986 in assay [11]; 0.615 in assay [12]. In addition, the PBM binding z-score in [13] came to 0.716; in [14], 0.418; in assay [15], 0.745; in assay [16], 4.18; in assay [17] it was 1.38; in [18], 0.386.

For CAAACTAGGTCAAGCTCAAAGTCGGTTTGTGCCA, the PBM binding z-score stood at 8.39 in [1]; 8.97 in assay [2]; 4.04 in [3]; 1.47 in [4]; 1.52 in [5]; 1.38 in assay [6]. For the same sequence, the PBM binding z-score in [7] was -0.401; in assay [8] it was 2.52; in assay [9] it was 0.322; in assay [10], 4.33; in assay [11] it was 3.34; in [12], 4.06. The PBM binding z-score was 4.98 in assay [13]; 1.53 in [14]; 2.55 in assay [15]; 3.2 in assay [16]; 1.34 in [17]; 0.374 in [18].

As for ATCTCTAGGTAACCGAGTTCAGTGAATGCCGAAC, the PBM binding z-score in assay [1] turned out to be 3.51; in assay [2] it was 2.9; in assay [3], 0.719; in assay [4] it was 0.977; in assay [5], 0.0322; in [6] it was 2.93. The PBM binding z-score turned out to be 2.94 in [7]; 1.04 in [8]; 0.216 in [9]; 0.826 in [10]; 1.31 in [11]; 0.6 in [12]. The PBM binding z-score stood at 0.669 in [13]; 1.39 in assay [14]; 0.704 in assay [15]; 1.72 in assay [16]; 0.663 in [17]; 4.05 in [18].

With TCATATAGGTAAAAGGTGAACGTCGGTGTGGTAA, the PBM binding z-score in [1] was 5.71; in assay [2] it was 5.6; in [3], 1.12; in assay [4], 1.53; in [5], 1.65; in [6] it was 1.86. Besides, the PBM binding z-score was 0.862 in assay [7]; 2.9 in assay [8]; 1.07 in assay [9]; 2.15 in assay [10]; 2.19 in assay [11]; 2.22 in assay [12]. Further, the PBM binding z-score turned out to be 1.26 in assay [13]; 1.84 in [14]; 2.94 in [15]; 1.84 in assay [16]; 0.67 in [17]; 0.547 in assay [18].

On to CCTTACGGGTCAAGGTGATAGCACGGGTGGTACG, for which the PBM binding z-score is 1.85 in assay [1]; 3.49 in assay [2]; -0.115 in assay [3]; -0.375 in assay [4]; 1.63 in assay [5]; 2.89 in assay [6]. In addition, the PBM binding z-score is -0.103 in assay [7]; 3.84 in assay [8]; 0.455 in assay [9]; 4.11 in assay [10]; 3.13 in assay [11]; 4.81 in [12]. In addition, the PBM binding z-score in [13] turned out to be 4.64; in assay [14], 0.497; in assay [15] it was 5.2; in assay [16], 2.94; in assay [17] it was 0.765; in [18], 0.801.

Turning to CGAACGAGGGCATGAGTTGATACCAAATGCCGAT, the PBM binding z-score was 2.76 in assay [1]; 2.32 in [2]; -0.303 in assay [3]; -0.419 in assay [4]; 0.59 in assay [5]; 0.723 in [6]. Moreover, the PBM binding z-score in assay [7] is 0.347; in assay [8] it was 0.695; in [9], -0.402; in assay [10] it was 2.03; in assay [11] it was 1.11; in assay [12], 1.48. Also, the PBM binding z-score is 1.6 in [13]; 2.37 in [14]; 0.992 in assay [15]; 1.37 in [16]; -0.127 in assay [17]; 1.57 in assay [18].

ACACCAAGGTGATCGTGAGGTCGTTGATACTAAC: the PBM binding z-score in [1] is 0.605; in assay [2], 1.04; in assay [3], -0.599; in assay [4], 0.153; in assay [5], 0.72; in assay [6], 2.98. Moreover, the PBM binding z-score in assay [7] came out at 1.07; in assay [8] it was 2.18; in assay [9], 0.0851; in [10], 1.47; in assay [11], 1.69; in [12] it was 2.28. The PBM binding z-score in assay [13] was 0.878; in assay [14], 1.13; in assay [15] it was 1.64; in assay [16], 3.42; in [17] it was 2.39; in assay [18], 2.69.

Source of the values: the supplement of paper PMC6555819.
